Experimental data reported in PubChem BioAssay (NCATS).
“And” between values parts separate entries of the source, which are not always exact repeats. Equal entries are not always repeated. Results filed as inconclusive are left out. Some compounds were tested as several samples or in several runs, with calls that do not always agree. The source made the active and inactive calls. The call rests on the fitted dose curve; in most records, active means well fitted curve in the direction sought with a large enough effect; inconclusive means small, poorly fitted or top-dose-only effect, or another doubt; inactive means no such curve, though single readings can be large; an effect the other way counts as inactive or inconclusive.

Key:
SC27B = assay: qHTS profiling for inhibitors of Plasmodium falciparum proliferation (AID 504749); further: nearly all actives have a fitted effect of over 60% in size; settings: P. falciparum in erythrocytes, SYBR Green DNA, 72 h; series mostly up to 28.7 µM
Method in brief: (§1)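 P. falciparum-infected erythrocytes (0.3% parasitemia, 2.5% hematocrit) incubated with compound 72 h at 37 C, 5% CO2. Parasite DNA detected by SYBR Green after lysis, overnight at room temperature; normalised to 0.29 uM artemisinin and DMSO.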

TAB109 = assay: as above; settings: P. falciparum in erythrocytes, SYBR Green DNA, 72 h; series mostly up to 28.7 µM
Method in brief: as §1

TAB113 = assay: as above; settings: P. falciparum in erythrocytes, SYBR Green DNA, 72 h; series mostly up to 28.7 µM
Method in brief: as §1

TAB165 = assay: as above; settings: P. falciparum in erythrocytes, SYBR Green DNA, 72 h; series mostly up to 28.7 µM
Method in brief: as §1

W2 = assay: as above; settings: P. falciparum in erythrocytes, SYBR Green DNA, 72 h; series mostly up to 28.7 µM
Method in brief: as §1

CRL-7250 = normal cell line; assay: Cytotoxic Profiling of Annotated Libraries Using Quantitative High-Throughput Screening (AID 1296008); settings: Five cell lines viability, CellTiter-Glo ATP luminescence, 48-72 h; max response: stronger effect = lower value; further: nearly all actives have a fitted effect of over 60% in size; on max response: on the % scale 0 is the no-effect control and ±100 the full control effect
Method in brief: (§2)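 Cells exposed to compounds for 48 or 72 hr at 37 degrees Celsius. Viability read as ATP-coupled luminescence with CellTiter-Glo after 10 min at room temperature.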

HEK293 = assay: as above; settings: Five cell lines viability, CellTiter-Glo ATP luminescence, 48-72 h; max response: stronger effect = lower value
Method in brief: as §2

HaCat [1] = assay: as above; settings: Five cell lines viability, CellTiter-Glo ATP luminescence, 48-72 h; max response: stronger effect = lower value
Method in brief: as §2

KB-3-1 = assay: as above; settings: Five cell lines viability, CellTiter-Glo ATP luminescence, 48-72 h; max response: stronger effect = lower value
Method in brief: as §2

MCC-13 = assay: qHTS assay to identify novel small-molecules to repurpose for Merkel cell carcinoma treatment (AID 1296009); settings: MCC and control cell lines, CellTiter-Glo viability, 72 h; series mostly up to 46 µM; further: nearly all actives have a fitted effect of over 60% in size
Method in brief: (§3)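 Cells were treated for 72 hr at 37 degree celsius with compounds in 8- or 11-point dose response. Viability was read by CellTiter-Glo luminescence, normalized to no-cell (cytotoxicity) and DMSO controls.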

MCC-26 = assay: as above; settings: MCC and control cell lines, CellTiter-Glo viability, 72 h; series mostly up to 46 µM
Method in brief: as §3

MKL-1 = assay: as above; settings: MCC and control cell lines, CellTiter-Glo viability, 72 h; series mostly up to 46 µM
Method in brief: as §3

MKL-2 = assay: as above; settings: MCC and control cell lines, CellTiter-Glo viability, 72 h; series mostly up to 46 µM
Method in brief: as §3

UISO = assay: as above; settings: MCC and control cell lines, CellTiter-Glo viability, 72 h; series mostly up to 46 µM
Method in brief: as §3

WaGa = assay: as above; settings: MCC and control cell lines, CellTiter-Glo viability, 72 h; series mostly up to 46 µM
Method in brief: as §3

NIH3T3 [2] = assay: Cytotoxic Profiling of Annotated Libraries Using Quantitative High-Throughput Screening (AID 1296008); settings: Five cell lines viability, CellTiter-Glo ATP luminescence, 48-72 h; max response: stronger effect = lower value; further: nearly all actives have a fitted effect of over 60% in size; on max response: on the % scale 0 is the no-effect control and ±100 the full control effect
Method in brief: as §2

C33A = assay: Primary qHTS to identify gynecologic anti-cancer compounds using libraries of approved drugs and bioactive compounds (AID 1345084); settings: Gynecologic cancer cell panel viability, ATPlite luminescence, 48 h; series mostly up to 57.5 µM; further: nearly all actives have a fitted effect of over 55% in size
Method in brief: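 ATP-based viability (ATPlite), 1,000 cells/well, 16 h pre-incubation, 48 h compound at 37 C, 5% CO2, 15 min RT before read.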

HACAT [3] = assay: qHTS assay to identify novel small-molecules to repurpose for Merkel cell carcinoma treatment (AID 1296009); settings: MCC and control cell lines, CellTiter-Glo viability, 72 h; series mostly up to 44.8 µM; further: nearly all actives have a fitted effect of over 60% in size
Method in brief: as §3

HEK293T = assay: as above; settings: MCC and control cell lines, CellTiter-Glo viability, 72 h; at 44.8 µM (top of the series) unless noted
Method in brief: as §3

NIH3T3 [4] = assay: as above; settings: MCC and control cell lines, CellTiter-Glo viability, 72 h; series mostly up to 44.8 µM
Method in brief: as §3
Potency means the concentration at half of the fitted maximal effect.

Clc1ccccc1C(c1ccccc1)(c1ccccc1)n1ccnc1
23.7 µM (active) and inactive: Potency (WaGa)
active: Potency (SC27B) 398 nM | Potency (TAB109) 794 nM | Potency (TAB113) 631 nM | Potency (TAB165) 100 nM | Potency (W2) 405 nM | Potency (HEK293) 20900 nM
inactive: max response (CRL-7250) -11.6% and -17.2% | max response (HaCat [1]) -12.4% and -20.3% | max response (KB-3-1) -12.5% | Potency (MCC-13) | Potency (MCC-26) | Potency (MKL-1) | Potency (MKL-2) | Potency (UISO)

CC(C)NCC(O)c1ccc(O)c(O)c1 (stereo unspecified)
active: Potency (MKL-1) 8.41 µM | Potency (MKL-2) 7.43 µM and 18.8 µM | Potency (WaGa) 3.32 µM and 18.8 µM
inactive: Potency (SC27B) | Potency (TAB109) | Potency (TAB113) | Potency (TAB165) | Potency (W2) | max response (CRL-7250) 0.851% | max response (HaCat [1]) 3.14% and -18% | max response (KB-3-1) 0.229% | max response (NIH3T3 [2]) -0.342% and -6.04% | Potency (MCC-13) | Potency (MCC-26) | Potency (C33A)

O=C(C1CCCCC1)N1CC(=O)N2CCc3ccccc3C2C1 (stereo unspecified)
inactive: Potency (C33A)

CC[C@@]1(O)C(=O)OCc2c1cc1n(c2=O)Cc2cc3c(CN(C)C)c(O)ccc3nc2-1
active: Potency (TAB109) 6310 nM | Potency (TAB113) 4470 nM | Potency (TAB165) 3550 nM | Potency (W2) 5360 nM | Potency (CRL-7250) 7.5 µM and 14.8 µM and 6.51 µM | Potency (HEK293) 372 nM and 517 nM | Potency (HaCat [1]) 1.05 µM and 1.46 µM | Potency (KB-3-1) 5.9 µM and 3.26 µM | Potency (NIH3T3 [2]) 1.68 µM and 1.32 µM and 2.06 µM | Potency (MCC-13) 94.4 nM and 132 nM | Potency (MCC-26) 94.4 nM and 418 nM | Potency (MKL-1) 21.1 nM and 93.5 nM | Potency (MKL-2) 4.2 nM and 13.2 nM | Potency (UISO) 237 nM and 46.9 nM | Potency (WaGa) 3.8 nM and 26.4 nM | Potency (C33A) 2.51 µM and 7.08 µM

COc1ccccc1OCC(O)CN1CCN(CC(=O)Nc2c(C)cccc2C)CC1 (stereo unspecified)
inactive: Potency (SC27B) | Potency (TAB109) | Potency (TAB113) | Potency (TAB165) | Potency (W2) | max response (HEK293) 1.75% | outcome (HEK293) | max response (HaCat [1]) -0.555% | outcome (HaCat [1]) | max response (KB-3-1) 4.47% and -3.97% | max response (NIH3T3 [2]) -5.09% | outcome (NIH3T3 [2]) | outcome (HACAT [3]) | outcome (HEK293T) | Potency (MCC-13) | Potency (MCC-26) | Potency (MKL-1) | Potency (MKL-2) | outcome (NIH3T3 [4]) | Potency (UISO) | Potency (WaGa) | Potency (C33A)

COc1ccccc1OCCNCC(O)COc1cccc2[nH]c3ccccc3c12 (stereo unspecified)
inactive: max response (CRL-7250) 3.53% and -0.382% | max response (HaCat [1]) -11.1% | outcome (HaCat [1]) | max response (KB-3-1) 1.19% and -0.545% | max response (NIH3T3 [2]) -1.47% and -25.5% | outcome (HACAT [3]) | Potency (MCC-13) | Potency (MCC-26) | Potency (MKL-1) | Potency (UISO) | Potency (WaGa) | Potency (C33A)
active: Potency (SC27B) 12600 nM | Potency (TAB109) 10000 nM | Potency (TAB113) 10000 nM | Potency (W2) 4780 nM | Potency (MKL-2) 16.8 µM

OCCN(CCO)c1nc(N2CCCCC2)c2nc(N(CCO)CCO)nc(N3CCCCC3)c2n1
inactive: outcome (HACAT [3]) | Potency (MCC-13) | Potency (MCC-26) | Potency (MKL-1) | outcome (NIH3T3 [4]) | Potency (UISO) | Potency (WaGa) | Potency (C33A)

COc1cc2nc(N3CCN(C(=O)c4ccco4)CC3)nc(N)c2cc1OC
inactive: max response (HaCat [1]) -3.1% | max response (NIH3T3 [2]) -23.2% | Potency (MCC-13) | Potency (MCC-26) | Potency (C33A)
active: Potency (MKL-1) 29.6 µM | Potency (MKL-2) 16.6 µM | Potency (WaGa) 20.9 µM

O=C(Nc1ccc([N+](=O)[O-])cc1Cl)c1cc(Cl)ccc1O
active: Potency (SC27B) 631 nM | Potency (TAB113) 708 nM | Potency (TAB165) 355 nM | Potency (W2) 953 nM | Potency (UISO) 3.26 µM | Potency (WaGa) 4.61 µM | Potency (C33A) 2.51 µM
inactive: Potency (MCC-26)

O=C1c2c(O)ccc(O)c2C(=O)c2c(NCCNCCO)ccc(NCCNCCO)c21
active: Potency (SC27B) 3160 nM | Potency (TAB109) 2240 nM | Potency (TAB113) 3550 nM | Potency (TAB165) 2000 nM | Potency (W2) 1810 nM | Potency (CRL-7250) 4.18 µM and 1.68 µM | Potency (HEK293) 37.2 nM and 15 nM | Potency (HaCat [1]) 264 nM | Potency (KB-3-1) 296 nM | Potency (NIH3T3 [2]) 59 nM and 21.1 nM | Potency (MCC-13) 935 nM and 750 nM | Potency (MCC-26) 1.87 µM and 596 nM | Potency (MKL-1) 105 nM and 6 nM | Potency (MKL-2) 0.006 µM | Potency (UISO) 526 nM and 668 nM | Potency (WaGa) 74.3 nM and 4.7 nM | Potency (C33A) 2.51 µM

COc1ccccc1N1CCN(CC(O)COc2cccc3ccccc23)CC1 (stereo unspecified)
active: Potency (C33A) 8.91 µM
inactive: Potency (SC27B) | Potency (TAB109) | max response (CRL-7250) 4.67% | max response (HaCat [1]) 3.01% | max response (KB-3-1) 9.55% | max response (NIH3T3 [2]) 0.0963% | Potency (MCC-13) | Potency (MCC-26) | Potency (MKL-1) | Potency (MKL-2) | Potency (UISO) | Potency (WaGa)

COc1cc2c(c(OC)c1OC)-c1ccc(OC)c(=O)cc1[C@@H](NC(C)=O)CC2
inactive: Potency (SC27B) | Potency (TAB109) | Potency (TAB113) | Potency (TAB165) | max response (HEK293) -105% | max response (HaCat [1]) -4.55% and -18.6% | max response (NIH3T3 [2]) -60% | Potency (MCC-26) | Potency (MKL-2) | Potency (UISO) | Potency (WaGa)
active: Potency (HEK293) 18.8 nM | Potency (KB-3-1) 23.1 nM and 1 nM | Potency (MCC-13) 11.8 nM

COC(=O)Nc1nc2ccc(C(=O)c3cccs3)cc2[nH]1
active: Potency (CRL-7250) 46.9 nM and 188 nM | Potency (HEK293) 94.4 nM | Potency (KB-3-1) 16.6 nM and 231 nM | Potency (NIH3T3 [2]) 168 nM | Potency (MCC-13) 148 nM and 266 nM | Potency (MCC-26) 132 nM | Potency (UISO) 0.0235 µM | Potency (C33A) 1 µM
inactive: Potency (SC27B) | Potency (TAB109) | Potency (TAB113) | Potency (TAB165) | max response (HaCat [1]) 3.37% and -11.6%

CC1(CN2CCC(n3c(=O)[nH]c4ccccc43)CC2)OCc2ccccc2-n2cccc21 (stereo unspecified)
active: Potency (SC27B) 10000 nM | Potency (TAB165) 8910 nM | Potency (W2) 7570 nM
inactive: max response (CRL-7250) -0.873% and 0.74% | max response (HaCat [1]) -8% | outcome (HaCat [1]) | max response (KB-3-1) -2.15% and -10% | max response (NIH3T3 [2]) -0.569% and -13.1% | outcome (HACAT [3]) | Potency (MCC-13) | Potency (MCC-26) | Potency (MKL-1) | Potency (MKL-2) | Potency (UISO) | Potency (WaGa) | Potency (C33A)

CN(C)CCCN1c2ccccc2CCc2ccc(Cl)cc21
active: Potency (W2) 1900 nM | Potency (HEK293) 13.2 µM and 8.41 µM | Potency (MKL-2) 18.7 µM | Potency (WaGa) 18.7 µM
inactive: Potency (SC27B) | max response (CRL-7250) -24.3% | outcome (HaCat [1]) | max response (NIH3T3 [2]) -22.1% | outcome (HACAT [3]) | Potency (MCC-13) | Potency (MCC-26) | Potency (MKL-1) | Potency (C33A)
